INHIBITION data for 105 compounds are collected here from ChEMBL document CHEMBL4513216, “Probing the Open Global Health Chemical Diversity Library for Multistage-Active Starting Points for Next-Generation Antimalarials” (ACS Infect Dis, 2020).

Hit rate of the full screen: of about 69,000 compounds, about 8,600 (12%) showed an effect of 50% or more. The entries come from a sample that favours strong results as a whole.

In the assay the test system is Plasmodium berghei. Kind of assay: Screen against P. berghei liver stage (PbLuc), transformed with Luciferase, at 10uM. The conditions noted are these: tested at 10 uM. The class given is functional, HepG2.
Take `CC(=O)N1CCC(NCc2cccnc2N(C)Cc2ccccc2)CC1`: the INHIBITION stood at 6.31%.
With `CC(=O)NC(C(=O)N1CCn2cncc2C1)C(C)C` (stereo not given), the INHIBITION is on record as 29.8%.
Under `CN(C)c1ncc(-c2ccc(NC(=O)[C@@H]3CCCCN3)cc2)cn1` stands 1.11%; under `CS(=O)(=O)N1C[C@H]2CCC[C@@]2(COCC2CCOCC2)C1`, 5.36%.
For the compound `CCN(Cc1nc2c(cnn2C)c(=O)[nH]1)Cc1ccccc1Cl`, the INHIBITION came out at -29.8%.
On to `COc1c(CNCc2cccc(CN(C)C)c2)c(C)nn1C`, for which the INHIBITION was 35.3%.
With `O=C(c1cc2c(s1)CCC2)N1CCCC1c1noc(C2CC2)n1` (stereo not given), the INHIBITION worked out at -56.7%.
Under `COCCN1CCCC2(CCN(Cc3nnc(C4CC4)o3)C2)C1=O` (stereo not given) stands 51.2%; under `CNC(=O)c1cn2cc(-c3ccc(F)cc3)n(CC=C(C)C)c(=O)c2n1`, 69.3%; under `CCCc1cc(C(=O)N2C[C@H]3CC=C(C)C[C@H]3C2)ccn1`, 6.66%.
Under `O=C(O)c1cc(S(=O)(=O)Nc2cccc3c2OCCO3)c(Cl)cc1F` stands 81.7%.
Take `CCc1cc(N2CCC(N3CCSCC3)CC2)n2nccc2n1`: the INHIBITION is recorded as 35%.
As for `CC(C)c1nnsc1CNC(=O)C1CCN(C(C)C)CC1`, the INHIBITION came out at 5.94%.
For the compound `O=C(Cc1ccc(F)cc1)N1CCN(CC(O)c2ccccc2)CC1` (stereo not given), the INHIBITION is 29.7%.
For `O=c1[nH]c2cc3c(cc2cc1CN1CCCC1c1ccccn1)OCO3` (stereo not given), the INHIBITION is recorded as 6.94%.
With `O=S(=O)(CCCNC1CCc2ncnn2C1)c1ccccc1` (stereo not given), the INHIBITION was 31.3%.
With `CC(C)c1noc(CN(Cc2ccccc2F)C2CC2)n1`, the INHIBITION is 16.8%.
Regarding `O=C(c1ccccc1)N1C[C@H]2CC[C@@H](C1)N(C(=O)CN1CCOCC1)C2`, the INHIBITION came out at 0.897%.
Consider `CC(CC1CC1)NCCCN1CCCN(C)CC1` (stereo not given), for which the INHIBITION is reported as -7.94%.
For the compound `CC(=O)NC1CCCN(c2nc3ccccc3cc2CO)C1` (stereo not given), the INHIBITION was 66.5%.
For `CCC(=O)NCC(c1ccc(SC)cc1)N1CCc2sccc2C1` (stereo not given), the INHIBITION amounted to 28.3%.
Under `CNC(=O)CC1CCN(Cc2nc(-c3cccc(Cl)c3)oc2C)CC1` stands 13.5%.
Under `Cc1ccc(CN2Cc3nccn3CC(Cn3cncn3)C2)s1` (stereo not given) stands -9.02%; under `c1cncc(N2CCOC3(CCCN(c4nncs4)C3)C2)c1` (stereo not given), 26.3%; under `CCOC(=O)N1[C@@H](c2ccco2)[C@@H](C(=O)O)C[C@]12CCCCNC2=O`, -8.8%.
`CNC(=O)N(Cc1c(F)cccc1F)C1CCCC1`: the INHIBITION amounted to 16.1%.
As to `Cc1noc(CNc2cc3c(cc2Cl)NC(=O)CO3)n1`, the INHIBITION stood at 3.13%.
On to `COC(=O)NCCCn1ccnc1-c1ccccc1`, for which the INHIBITION was -17.4%.
Under `O=C(N[C@@H]1CN(Cc2ccco2)[C@@H]2CCCO[C@@H]21)c1cscn1` stands 8.6%; under `Cc1cccc(S(=O)(=O)N2C[C@@H]3C[C@@H](c4nc(C)no4)O[C@@H]3C2)c1`, 49.4%.
Regarding `CCC(Nc1ccc(Oc2cccc(C#N)c2)cc1)C(N)=O` (stereo not given), the INHIBITION is reported as 39.7%.
For `Cc1nn(C)c(N(C)C)c1CNCc1cccnc1OC(C)C`, the INHIBITION is 19.6%.
`O=C(Cc1ccccn1)N1CCC2(CC1)CN(CC1CC1)C(=O)CO2`: the INHIBITION is reported as 15.3%.
Under `COCCN1CCCn2c(nc(CNC(=O)COC)cc2=O)C1` stands 31.2%; under `CCOc1ccccc1C(C(=O)O)N(C)Cc1nnc(C)o1` (stereo not given), -0.614%.
`O=C(O)C1(Cc2cccc(Cl)c2)CCCN(c2ncnc3[nH]ccc23)C1` (stereo not given): the INHIBITION was found to be -37.9%.
As to `CCC(CN1CCN(C)CC1)NC(=O)C1(c2cccc(F)c2)CC1` (stereo not given), the INHIBITION is recorded as 37.5%.
Take `CN(C)c1cc(C(=O)N2CCN(c3cc(C#N)ccn3)CC2)ccn1`: the INHIBITION is recorded as -8.95%.
The figure for `Fc1cnc(N2CCN3C[C@H](Oc4cccnc4)C[C@H]3C2)nc1` is 82.2%; for `COc1ccccc1OCC(=O)N1C[C@@H]2CN(C)CCO[C@@H]2C1` it is 55.6%.
As for `Cc1ccc(C(=O)NS(=O)(=O)c2cc(Br)ccc2C)c(=O)[nH]1`, the INHIBITION is recorded as 25.6%.
For `CC(C)NC1CCc2c(ccc(=O)n2CC2CC2)C1` (stereo not given), the INHIBITION turned out to be 47.4%.
As to `N#Cc1ncn(CCC(=O)Nc2ccccc2F)n1`, the INHIBITION is listed as -3.77%.
Take `CCN1CCN(C(=O)C2CCOC2)c2ccccc21` (stereo not given): the INHIBITION is 48.3%.
With `O=C(N1CCOCC1)N1CCc2[nH]nc(COc3cccc(Cl)c3)c2C1`, the INHIBITION was 67.5%.
With `CCc1cnc(CN(C(C)=O)C2CCN(CCN3CCCCC3)C2)o1` (stereo not given), the INHIBITION amounted to 31.9%.
The figure for `Cc1ccc(NCc2ccccc2C#N)cc1-n1cnnn1` is 10.6%; for `Cc1cnc(CNCc2cn(CCN3CCSCC3)nc2C)cn1` it is 4.68%; for `COc1ccc(-c2nc(CN3CCN(CCO)CC3)co2)cc1` it is 59.7%.
Regarding `CCOc1ccc(Cl)c(C(=O)N2CCN(CC(O)CC)CC2)n1` (stereo not given), the INHIBITION is reported as 14.1%.
Consider `NC(=O)CCn1cc(CNCCCc2ccncc2)c2ccccc21`, for which the INHIBITION turned out to be -71.1%.
For the compound `CCCc1cnc(C)nc1N1CCC(Cn2cc(CN(C)C)nn2)CC1`, the INHIBITION is listed as -16.1%.
In the case of `O=C(NCCNC(=O)c1scnc1Cl)c1ccoc1`, the INHIBITION stood at -23.8%.
Turning to `Cc1ccc(CN2CC[C@@H](NC(=O)c3cccnc3)[C@H](O)C2)o1`, the INHIBITION is listed as 31.1%.
Take `Cc1noc([C@@H]2CC[C@@H]3[C@@H](CCN3S(C)(=O)=O)O2)n1`: the INHIBITION was -10.3%.
Turning to `Cn1cccc1C(=O)N1CCn2cc(CN3CCCC3)nc2C1`, the INHIBITION worked out at 52%.
As for `COCCCC1(C(=O)O)CCCN(C(=O)c2ccc(Cl)cc2F)C1` (stereo not given), the INHIBITION came out at 39.3%.
The figure for `CCCS(=O)(=O)N1CCC2(CCN(Cc3cccc(F)c3)C2=O)C1` (stereo not given) is 16.8%.
Take `O=C(Cc1ccc2c(c1)CCO2)N1CCCC1Cn1cccn1` (stereo not given): the INHIBITION is recorded as 31.6%.
As for `CC(C)CN1C[C@H]2N(c3ncccn3)CCC[C@@]2(C(=O)NCC2CC2)C1`, the INHIBITION is reported as 56.6%.
The figure for `Cn1cc(C[C@H]2[C@H](N3CCOCC3)CCN2C(=O)c2ccc[nH]2)cn1` is 55.5%.
The figure for `CCc1nnc2n1CCN(CC(=O)Nc1cc(C)nn1C)C2` is 45.6%; for `CCCc1nc2c(c(C)c(C)n2Cc2cccnc2)c(N)c1CC` it is 75.2%.
Regarding `CC(C)(C)C(=O)NC(c1nccs1)C1CCN(CC2CCCCC2)CC1` (stereo not given), the INHIBITION is reported as 41.5%.
For `Cc1nc(C2CCN(C(=O)CO)CC2)cc(N2CCOCC2)n1`, the INHIBITION is given as 36.8%.
`CN(C)S(=O)(=O)N1CC(c2nc(N)ncc2-c2ccc(F)cc2)C1`: the INHIBITION was found to be -20.6%.
Regarding `CN1CCN(c2ccnc3c(F)cc(Br)cc23)CC1`, the INHIBITION was found to be 62.8%.
Regarding `O=C(Cc1ccc2c(c1)CCO2)N1CCN(c2ccncc2)CC1`, the INHIBITION is given as 15.3%.
For `C1CCC(NC2CCCN(Cc3noc(C4CC4)n3)C2)C1` (stereo not given), the INHIBITION was 17.3%.
Under `Cc1nccc(C2CCCCN2Cc2ccc(F)cc2)n1` (stereo not given) stands 41.2%; under `CC(c1nc(-c2cccnc2)no1)N(C)CCCOc1ccccc1` (stereo not given), 18.5%; under `CNC(=O)[C@H]1CC[C@@H]2[C@@H](CCN2C(=O)N(C)C)O1`, 15.7%.
In the case of `O=C(c1ccccc1O)N1CCN(C(=O)C2CCC2)CC1`, the INHIBITION amounted to -14.3%.
The figure for `CNc1nc(N2CCN(Cc3ccsc3)C(CCO)C2)nc2c1CCC2` (stereo not given) is 53.8%.
Under `COCCN(Cc1cccnc1)S(=O)(=O)c1cc(C)ccc1F` stands 59.4%; under `O=C(c1sccc1C1CC1)N1CCN(c2ncccn2)CC1`, 49.1%; under `CC(C)CN(CC(O)c1ccccc1)C(=O)Nc1nccs1` (stereo not given), -10.9%.
Turning to `Cc1csc(CCNC(=O)C2CCN(CC(N)=O)CC2)n1`, the INHIBITION is -23.5%.
Consider `CNC(=O)[C@@H]1[C@@H](c2ccccc2)CN2CCN(Cc3ccccn3)C[C@H]12`, for which the INHIBITION was determined as 20%.
The figure for `Cc1cccc(C2(CNC(C)c3nnc(C)o3)CCCC2)c1` (stereo not given) is -10.2%; for `CC(C)NC1CCc2c(ccc(=O)n2CCN2CCCC2=O)C1` (stereo not given) it is -20.1%.
As to `O=C1NCCN1CCNCC1(O)CCCN(CCC2CCCCC2)C1=O` (stereo not given), the INHIBITION is reported as -48.7%.
For `Cc1cc(=O)n(CC(=O)NC2CCCCC2)c2ccccc12`, the INHIBITION came out at 70.1%.
With `COc1ccc(OCCNCc2c(C)nn(C)c2N(C)C)cc1`, the INHIBITION is on record as -7.1%.
Under `CSCCC(=O)N1CCC(CCC(=O)NCC2CCCO2)CC1` (stereo not given) stands 8.51%; under `CC(=O)N1CC2(CCN(C(=O)c3ccc4c(c3)OCCO4)CC2)C1`, -38.1%.
`CCN(C(=O)C(C)S(=O)(=O)Cc1nc(C)no1)c1ccccc1` (stereo not given): the INHIBITION stood at 26.9%.
Regarding `CC(NCc1cnc(N2CCN(C)CC2)nc1)c1ccc(F)cc1` (stereo not given), the INHIBITION is given as 26.5%.
On to `Cc1cc2cccc(C(=O)N3CCOC(CCN(C)C)C3)c2o1` (stereo not given), for which the INHIBITION is on record as 33%.
`Cc1ccc(N2CCCN(CC3CC3)C(C(C)C)C2)nn1` (stereo not given): the INHIBITION is 23%.
The figure for `CC(C)c1nnc2n1CC(CNc1cnc3ccccc3n1)CC2` (stereo not given) is 43.4%; for `Cc1cc(C)c2nc(CN3CCCC(c4cc[nH]n4)C3)cc(O)c2c1` (stereo not given) it is 78.5%.
For `CS(=O)(=O)N1CCc2c(cccc2NC(=O)CC(F)(F)F)C1`, the INHIBITION was 0.79%.
In the case of `CC(C)C1CCC(N2CCN(CCS(C)(=O)=O)CC2)CC1` (stereo not given), the INHIBITION is on record as 32.9%.
For the compound `CN(C)CCOCc1nnc2n1CCN(Cc1ccc(F)cc1)CC2`, the INHIBITION is given as 69.8%.
In the case of `Cc1cnn(CC2CCCN2CC(=O)NC2CCOCC2)c1` (stereo not given), the INHIBITION is recorded as 15.3%.
As to `O=S(=O)(C1CC1)N1Cc2nccn2CC(Cn2cncn2)C1` (stereo not given), the INHIBITION worked out at 68.3%.
The figure for `O=S(=O)(NCC1(c2cccs2)CCCC1)c1cccnc1` is -43.5%; for `CCN1CCOC(CNCc2ccccn2)C1` (stereo not given) it is 33%.
As for `CNC(=O)C1(CCCc2cnccn2)CCN1Cc1ccc(C)cc1` (stereo not given), the INHIBITION stood at 24.585%.
With `Oc1ccc(Cl)cc1CNCc1ccccc1C(F)(F)F`, the INHIBITION amounted to 16.6%.
On to `Cc1nc(CNC(=O)Nc2cc(F)ccc2OC(F)F)no1`, for which the INHIBITION amounted to 5.91%.
On to `COc1ncccc1NC(=O)NC1CCCN(c2ncccn2)C1` (stereo not given), for which the INHIBITION turned out to be -19.9%.
As to `O=C(NCCNc1ncccn1)C1CC(=O)N(C2CCCC2)C1` (stereo not given), the INHIBITION amounted to 21.6%.
Turning to `COc1ccc(CNc2c(N3CCN(C)CC3)c(=O)c2=O)cc1`, the INHIBITION is 31.8%.
